High-throughput results (PubChem BioAssay)
CYP2C19 inhib – blocks human cytochrome P450 2C19 | CYP2C19 Supersomes, luciferin-H EGE luminescence, 30 min | inhibition, % at 5 µM | 96,000 compounds, 21% hits | AID 778;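 active = CYP2C19 inhibition above a set limit at 5 µM in the primary screen, cut at about 50% in these data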;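 note: plate controls were negative control wells for no effect and 2.5 mM tranylcypromine positive control for full effect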
CYP2C9 activ – activators of human CYP2C9. P11712. recombinant CYP2C9, luciferin-H conversion, luminescence; active compounds read high; factor 1 = untreated enzyme, 0 = blocked. activation factor at 5 µM. 96,000 compounds, 1.4% hits;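 active = activation factor of 2 or more for CYP2C9 at a 5 µM dose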;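 note: 0 = sulfaphenazole-blocked wells and 1 = vehicle-only wells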
Target sequence (P11712 whole entry, looked up): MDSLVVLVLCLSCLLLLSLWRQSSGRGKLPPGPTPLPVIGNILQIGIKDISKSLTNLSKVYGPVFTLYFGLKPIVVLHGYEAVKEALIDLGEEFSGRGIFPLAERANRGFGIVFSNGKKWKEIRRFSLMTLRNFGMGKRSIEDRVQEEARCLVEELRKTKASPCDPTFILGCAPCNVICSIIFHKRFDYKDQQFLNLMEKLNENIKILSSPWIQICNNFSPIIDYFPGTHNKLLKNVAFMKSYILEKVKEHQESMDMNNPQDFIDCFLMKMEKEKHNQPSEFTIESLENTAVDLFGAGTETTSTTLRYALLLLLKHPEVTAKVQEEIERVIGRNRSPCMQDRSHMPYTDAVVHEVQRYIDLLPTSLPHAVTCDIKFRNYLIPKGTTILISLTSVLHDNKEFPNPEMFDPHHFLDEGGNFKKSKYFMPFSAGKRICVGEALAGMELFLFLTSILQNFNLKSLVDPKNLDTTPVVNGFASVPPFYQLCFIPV
Cav32 inh – blocks human Cav3.2 T-type calcium channel; O95180; Cav3.2-expressing cells, Fluo-4 calcium fluorescence FDSS; active compounds read low; B-score at 10 µM; 100,000 compounds, 4% hits;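 active = single-dose well whose peak fluorescence ratio is a statistical outlier from its plate by either plate-standardised score or position-corrected B-score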
CYP2C19 activ – activators of human cytochrome P450 2C19. activation factor at 5 µM. AID 1025. 96,000 tested, under 10 active. P33261. recombinant CYP2C19, luciferin-H EGE luminescence; active compounds read high; 0 = fully inhibited enzyme, 1 = untreated enzyme;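 active = activation factor of at least 2 at 5 µM in the primary screen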;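 note: 0 = wells with 2.5 mM tranylcypromine and 1 = vehicle-only wells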
CYP2C9 inh – blocks human cytochrome P450 2C9. P11712. CYP2C9 Supersomes, luciferin-H conversion, luminescence. inhibition, % at 5 µM. 96,000 compounds, 20% hits;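 active = blocking of liver enzyme CYP2C9 beyond about 50% at 5 µM, limit read from the data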
* = called active by the depositor; . = no result shown. An excerpt weighted towards active compounds, which were near 27% of everything screened.

SMILES	CYP2C19 inhib	CYP2C9 activ	Cav32 inh	CYP2C19 activ	CYP2C9 inh
CCC(C)c1ccc(NC(=O)COC(=O)C2=COCCO2)cc1 (stereo not given)	-6.1	0.9	-0.283	1.1	14.1
CN(C(=O)COC(=O)c1ccc(Cl)cc1N)C1CCS(=O)(=O)C1 (stereo not given)	-33.0	1.1	-0.233	1.3	-5.3
Cc1cccc(NC(=O)C2CC(=O)OC23CCCCC3)c1 (stereo not given)	76.5*	0.9	-0.112	0.2	6.6
c1ccc(-c2oc3ncnc(NCCCN4CCOCC4)c3c2-c2ccccc2)cc1	90.1*	0.1	0.0441	0.1	93.7*
CCN1CCCC1CNC(=O)Cn1cnc2sc(C)c(S(=O)(=O)N3CCC(C)CC3)c2c1=O (stereo not given)	.	.	-0.526	.	.
Cc1ccc(C(C(=O)NC2CCCC2)N(Cc2cccs2)C(=O)c2csnn2)o1 (stereo not given)	.	.	0.333	.	.
Cc1ccc(C)c(NC(=O)Cn2nnc(C(=O)NCc3cccs3)c2N)c1	-15.1	1.3	-1.28	1.2	-26.3
Fc1ccc(-c2nn3c(C4COc5ccccc5O4)nnc3s2)cc1 (stereo not given)	6.8	0.5	.	0.9	49.0
CC1CCN(C(=O)c2ccc(CSc3nc4ccncc4n3Cc3ccc(F)cc3)cc2)CC1	.	.	-2.95	.	.
O=S(=O)(c1ccc2nc(Cc3cccc(C(F)(F)F)c3)[nH]c2c1)N1CCOCC1	67.0*	0.1	-2.12	0.3	86.4*
Cc1ccc(-c2nnc3ccc(SCC(=O)N4CCc5ccccc54)nn23)cc1	19.7	0	-0.521	0.8	99.7*
Cc1ccc(-c2nnc(SCC(=O)Nc3nccs3)n2N)cc1	.	.	-0.00413	.	.
O=C(CSc1nnc2scc(-c3ccccc3)n12)N1CCCc2ccccc21	60.9*	0.6	-0.455	0.4	36.3
OCc1cn(-c2ccccc2)nc1-c1ccc2c(c1)OCCO2	20.2	1	0.268	0.8	0.4
CCOC(CNC(=O)CCc1c(C)nc2ncnn2c1C)OCC	-8.7	1.2	-0.173	1.1	-17.6
O=C(c1ccc(F)cc1)N1CCCCC(Sc2nnnn2-c2ccccc2)C1=O (stereo not given)	72.7*	0.3	-2.15	0.3	73.8*
COc1cc(OC)cc(C(=O)NNC(=O)NC2CCCCC2)c1	.	.	0.532	.	.
Oc1sc(C=Nc2ccccc2)c2ccccc12	44.2	0.9	-5.08*	0.6	7.0
COc1ccc(-c2cc(C(=O)OC3CCOC3=O)c3ccccc3n2)cc1OC (stereo not given)	55.0*	0.2	-0.451	0.4	76.9*
O=C(NC(=S)NCCc1ccccc1)c1ccccc1	19.1	0.8	-2.46	0.8	16.1
CNc1nc(NC)nc(-n2c(C(F)(F)F)nc3ccccc32)n1	38.3	0.4	0.418	0.6	63.8*
C[C@H](NC(=O)c1nc[nH]c1C(=O)N1CCc2ccccc2C1)C(=O)OCc1ccccc1	.	.	0.177	.	.
CC(=O)NC(c1ccco1)c1ccc2cccnc2c1O (stereo not given)	6.2	0.7	0.611	0.9	25.5
COC(=O)COc1ccc(S(=O)(=O)N2CCN(c3ccc(F)cc3)CC2)cc1	24.1	0.5	.	0.8	46.2
COC(=O)CSc1nnnn1-c1ccccc1	55.6*	1	0.247	0.4	1.7
SMILES	CYP2C19 inhib	CYP2C9 activ	Cav32 inh	CYP2C19 activ	CYP2C9 inh
CCOC(=O)N1CCN(S(=O)(=O)c2cc(Cl)ccc2Cl)CC1	.	.	0.426	.	.
O=C(CC1CCCCC1)c1c(O)c2ccccc2oc1=O	-6.5	0.7	-7.61*	1.1	27.5
O=C(NCc1ccco1)c1ccc(S(=O)(=O)N2CCOCC2)cc1	4.1	0.9	0.433	1	8.3
c1ccc2c(c1)OCC(c1nnc3n1-c1ccccc1SC3)O2 (stereo not given)	95.8*	0.2	-3.02	0	84.8*
COc1ccc(C2CC2/C(C)=N/OC(=O)c2cccs2)cc1 (stereo not given)	62.2*	0.3	-0.622	0.4	75.0*
COc1ccc(-c2noc(C3CCCN(S(=O)(=O)c4cccc(Cl)c4C)C3)n2)cc1OC (stereo not given)	91.1*	0.2	-0.701	0.1	84.8*
